Assay in all cases: NCI-60 one-dose screen, 48 h (100 = growth as untreated, 0 = no growth, -100 = all killed)
For one experiment, the system named is RPMI-8226 leukemia. As to conditions: 10 µM unless noted.
A further experiment concerns OVCAR-8 ovarian. As to conditions: 10 µM unless noted.
A further experiment concerns OVCAR-5 ovarian. As to conditions: 10 µM unless noted.
A further experiment has as its system OVCAR-4 ovarian. As to conditions: 10 µM unless noted.
Another experiment deals with SK-OV-3 ovarian. As to conditions: 10 µM unless noted.
The test system of another experiment is IGROV1 ovarian. As to conditions: 10 µM unless noted.
Another experiment has as its system OVCAR-3 ovarian. As to conditions: 10 µM unless noted.
Another experiment deals with HS 578T breast. As to conditions: 10 µM unless noted.
The next experiment deals with NCI/ADR-RES ovarian. As to conditions: 10 µM unless noted.
Another experiment deals with T-47D breast. As to conditions: 10 µM unless noted.
The next experiment concerns BT-549 breast. As to conditions: 10 µM unless noted.
The test system of another experiment is MDA-MB-435 melanoma. As to conditions: 10 µM unless noted.
For a further experiment, the system named is SW-620 colon. As to conditions: 10 µM unless noted.
The test system of another experiment is MCF7 breast. As to conditions: 10 µM.
The test system of the next experiment is HCT-116 colon. As to conditions: 10 µM unless noted.
The subject of a further experiment is KM12 colon. As to conditions: 10 µM unless noted.
The next experiment concerns HCC-2998 colon. As to conditions: 10 µM unless noted.
In another experiment the test system is SR leukemia. As to conditions: 10 µM unless noted.

Structures are written as SMILES. “And” between values parts separate entries of the source, which are not always exact repeats. Equal values may be shown once. Compounds without any hit were thinned out: in the full panel of roughly 83,000, 20% have a hit.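 A percent growth of 40 corresponds to 60% growth inhibition; 0 means no net growth; -100 means all cells died. Active threshold: below 10.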 The source made the active and inactive calls.

With `CN1c2ccccc2C(C)(C)C12C=Cc1cc(O)ccc1O2` (centres undefined), the growth is -22.8% (active) in the experiment with RPMI-8226 leukemia; 67.3% (inactive) in the experiment with OVCAR-8 ovarian; 82.5% (inactive) in the experiment with OVCAR-5 ovarian; 72.9% (inactive) in the experiment on OVCAR-4 ovarian; 71.4% (inactive) in the experiment on SK-OV-3 ovarian; -7.4% (active) in the experiment on IGROV1 ovarian. Besides, the growth in the experiment on OVCAR-3 ovarian was 4.21% (active); in the experiment with HS 578T breast, -7.66% (active); with NCI/ADR-RES ovarian, 26.4% (inactive); with T-47D breast, 40.2% (inactive); in the experiment on BT-549 breast, 33.2% (inactive); with MDA-MB-435 melanoma, -66.4% (active). The growth in the experiment with SW-620 colon is 46.9% (inactive); in the experiment with MCF7 breast it was 5.47% (active); with HCT-116 colon, 67.9% (inactive); with KM12 colon, 18.7% (inactive).

In the case of `CC1(C)CC([P+](c2ccccc2)(c2ccccc2)c2ccccc2)=NN1`, the growth was 16.2% (inactive) in the experiment with RPMI-8226 leukemia; 67.7% (inactive) in the experiment with OVCAR-5 ovarian; 17.9% (inactive) in the experiment with OVCAR-4 ovarian; 33.2% (inactive) in the experiment on SK-OV-3 ovarian; -22.8% (active) in the experiment with IGROV1 ovarian; 23.7% (inactive) in the experiment on OVCAR-3 ovarian. The growth is 6.55% (active) in the experiment on T-47D breast; 28.2% (inactive) in the experiment on MDA-MB-435 melanoma; 47.6% (inactive) with SW-620 colon; 5.67% (active) with MCF7 breast; 16.6% (inactive) in the experiment with HCT-116 colon; 18.1% (inactive) in the experiment on HCC-2998 colon. Also, the growth in the experiment on KM12 colon was 21.7% (inactive).

For `O=C1NC(=O)/C(=C/C=C/c2ccccc2)S1`, the growth is 38.8% (inactive) in the experiment on RPMI-8226 leukemia; 92.5% (inactive) in the experiment with OVCAR-5 ovarian; 70.1% (inactive) with OVCAR-4 ovarian; 74.7% (inactive) in the experiment with SK-OV-3 ovarian; -6.36% (active) with IGROV1 ovarian; 58.3% (inactive) in the experiment with OVCAR-3 ovarian. The growth was 60.7% (inactive) in the experiment on T-47D breast; 49.6% (inactive) in the experiment on MDA-MB-435 melanoma; 61.4% (inactive) in the experiment with SW-620 colon; 19.1% (inactive) with MCF7 breast; 31.7% (inactive) with HCT-116 colon; 13.2% (inactive) in the experiment on HCC-2998 colon. In the experiment with KM12 colon, the growth was 38% (inactive).

For the compound `CCOC(=O)/C=C/c1ccc([N+](=O)[O-])o1`, the growth in the experiment with SR leukemia was 16.2% (inactive); with RPMI-8226 leukemia it was 74.7% (inactive); with OVCAR-5 ovarian it was 75% (inactive); with OVCAR-4 ovarian, 97.4% (inactive); in the experiment with SK-OV-3 ovarian, 106% (inactive); in the experiment on IGROV1 ovarian, 77.5% (inactive). Besides, the growth with OVCAR-3 ovarian is 17.1% (inactive); in the experiment on HS 578T breast, 98.1% (inactive); with NCI/ADR-RES ovarian it was 50.6% (inactive); with BT-549 breast, 62.7% (inactive); in the experiment with MDA-MB-435 melanoma it was 44% (inactive); in the experiment on SW-620 colon it was 8.72% (active). Further, the growth was 25.5% (inactive) in the experiment on MCF7 breast, -54.3% (active) with HCT-116 colon and 87.4% (inactive) with KM12 colon.

For the compound `Oc1c(Br)cc(Cl)cc1C(c1cc(Cl)cc(Br)c1O)C(Cl)(Cl)Cl`, the growth with SR leukemia was 28.5% (inactive); in the experiment with OVCAR-8 ovarian, 14.3% (inactive); with OVCAR-5 ovarian, 42% (inactive); with SK-OV-3 ovarian it was 32.5% (inactive); in the experiment on IGROV1 ovarian, 24.8% (inactive); with OVCAR-3 ovarian it was 12.7% (inactive). For the same compound, the growth in the experiment on T-47D breast is 28.9% (inactive); in the experiment with BT-549 breast, 28% (inactive); in the experiment on MDA-MB-435 melanoma, 39% (inactive); with SW-620 colon it was 17.8% (inactive); with MCF7 breast, 11.1% (inactive); with HCT-116 colon it was 4.13% (active). For the same compound, the growth in the experiment on KM12 colon is 13% (inactive).

In the case of `O=C(/C=C/c1cccc(Cl)c1)c1ccccc1`, the growth is 7.8% (active) and 11.7% (inactive) in the experiment on SR leukemia; -30.6% (active) and 0.877% (active) with RPMI-8226 leukemia; 97.9% (inactive) and 95.6% (inactive) in the experiment on OVCAR-5 ovarian; 97.8% (inactive) and 92.9% (inactive) in the experiment with OVCAR-4 ovarian; 109% (inactive) and 98.5% (inactive) in the experiment with SK-OV-3 ovarian; 93.7% (inactive) and 71.8% (inactive) in the experiment on IGROV1 ovarian. The growth was 84.9% (inactive) and 80.5% (inactive) with OVCAR-3 ovarian; 108% (inactive) and 107% (inactive) in the experiment with HS 578T breast; 96.8% (inactive) and 88.3% (inactive) in the experiment with T-47D breast; 98.4% (inactive) and 85.2% (inactive) with BT-549 breast; 88.1% (inactive) and 59.8% (inactive) in the experiment on MDA-MB-435 melanoma; 52.8% (inactive) and 39.4% (inactive) in the experiment with SW-620 colon. Moreover, the growth in the experiment with MCF7 breast is 31.4% (inactive) and 15.7% (inactive); in the experiment on HCT-116 colon, 12.3% (inactive) and -17.1% (active); with HCC-2998 colon, 92.5% (inactive); in the experiment with KM12 colon, 63.2% (inactive) and 30.8% (inactive).

On to `N#Cc1ccc([N+](=O)[O-])o1`, for which the growth in the experiment with SR leukemia was 104% (inactive); in the experiment with RPMI-8226 leukemia it was 107% (inactive); in the experiment on OVCAR-5 ovarian it was 107% (inactive); in the experiment with OVCAR-4 ovarian it was 107% (inactive); with SK-OV-3 ovarian, 96.4% (inactive); with IGROV1 ovarian, 109% (inactive). For the same compound, the growth in the experiment with OVCAR-3 ovarian is 118% (inactive); in the experiment with HS 578T breast, 100% (inactive); with NCI/ADR-RES ovarian, 114% (inactive); in the experiment on T-47D breast, 85.1% (inactive); in the experiment on BT-549 breast, 101% (inactive); in the experiment on MDA-MB-435 melanoma, 108% (inactive). For the same compound, the growth in the experiment on SW-620 colon is 106% (inactive); with MCF7 breast, 101% (inactive); in the experiment on HCT-116 colon it was 92.6% (inactive); with KM12 colon, 102% (inactive).

`Cc1ccc(C(=Nc2ccccc2)N=P(c2ccccc2)(c2ccccc2)c2ccccc2)cc1`: the growth is -38.6% (active) with RPMI-8226 leukemia; 6.99% (active) in the experiment on OVCAR-8 ovarian; -5.4% (active) in the experiment with OVCAR-5 ovarian; 29% (inactive) in the experiment on OVCAR-4 ovarian; -66.3% (active) with SK-OV-3 ovarian; -68.5% (active) in the experiment with IGROV1 ovarian. For the same compound, the growth was -37.4% (active) with OVCAR-3 ovarian; -45.8% (active) with HS 578T breast; -10.4% (active) with NCI/ADR-RES ovarian; -33.4% (active) in the experiment on T-47D breast; -26.9% (active) in the experiment on BT-549 breast; -76.4% (active) in the experiment with MDA-MB-435 melanoma. For the same compound, the growth in the experiment with SW-620 colon was -40.7% (active); in the experiment on MCF7 breast it was -39.7% (active); in the experiment with HCT-116 colon it was -37.8% (active); in the experiment on HCC-2998 colon it was -71.6% (active); in the experiment on KM12 colon, -70.9% (active).

`Cc1ccc2nc(C[n+]3ccc4ccccc4c3)ccc2c1`: the growth in the experiment on SR leukemia is 62.8% (inactive); in the experiment on RPMI-8226 leukemia it was 30.5% (inactive); with OVCAR-5 ovarian, 79.7% (inactive); with OVCAR-4 ovarian, 43.8% (inactive); in the experiment with SK-OV-3 ovarian it was 70% (inactive); in the experiment with IGROV1 ovarian, 59.7% (inactive). The growth with OVCAR-3 ovarian is 52.8% (inactive); with T-47D breast, 32.2% (inactive); with BT-549 breast, 21.7% (inactive); with MDA-MB-435 melanoma it was 54.7% (inactive); in the experiment on SW-620 colon, 80.2% (inactive); in the experiment on MCF7 breast, 35.6% (inactive). Further, the figures for the growth with HCT-116 colon, with HCC-2998 colon and in the experiment with KM12 colon were 53.5% (inactive), 71.2% (inactive) and 56.4% (inactive), respectively.

The record behind these values is PubChem BioAssay (NCI).
